Assay outcomes (PubChem)
Shiga toxin inh: blocks Shiga toxin action in Vero cells | Vero cells, Shiga toxin protein synthesis inhibition reporter | AID 2315 | 290,000 compounds, 9.2% hits | inhibition, % at 38.7 µM; in the data active = inhibition mostly above about 28%, no sharp cut-off; inactive = mostly below about 43%; note: 0% is about no effect
Pf growth 96h: inhibits malaria parasite growth, 96 h | P. falciparum luciferase reporter growth, 96 h | Potency, µM (series often up to 28.7 µM), for inactives: at the top dose activity change, negative = inhibition, actives largely listed as inhibitors | 320,000 compounds, 6.9% hits | AID 504834; note: potency is the fitted concentration of half-maximal effect; % is set by controls: 0 for no effect and ±100 for the full control effect
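Cell-based qHTS: luciferase-tagged P. falciparum in erythrocytes (2% hematocrit, 0.05% parasitemia final) incubated with compounds for 96 hours, 37 C, 5% CO2; luciferase detection reagent then added and luminescence measured.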
CHX counter: counter-screen hit for Shiga toxin inhibitors, cycloheximide | cell reporter, cycloheximide protein synthesis inhibition counterscreen | max response, % | 300,000 compounds, 12% hits; in the data active = max response mostly above about 13%, no sharp cut-off; inactive = mostly below about 14%; note: read at 38.3 µM for the half of the compounds with a filed dose; 0% is about no effect
Pf growth 48h: P. falciparum growth inhibition at 48 hours (one generation) | Potency, µM (top dose mostly 28.7 µM), inactives show top-dose activity change, negative = inhibition, hits mostly inhibitors | P. falciparum luciferase growth in erythrocytes, 48 h | 310,000 compounds, 5.9% hits | AID 504832; note: potency is the fitted concentration of half-maximal effect; % is set by controls: 0 for no effect and ±100 for the full control effect
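First compound was added to culture medium, then infected red cells at 0.1% parasitemia and 2% hematocrit (final). After incubation at 37 C under 5% CO2, luciferase detection reagent was dispensed and light output recorded.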
AMA1-RON2 inh: disrupts binding of P. falciparum AMA1 to RON2; AlphaScreen AMA1-biotinylated RON2 peptide binding; Potency, µM (series often up to 58.2 µM), inactives show top-dose activity change, negative = inhibition, hits mostly inhibitors; 360,000 compounds, 0.2% hits; AID 720542;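 note: potency is the fitted concentration of half-maximal effect; 0% = vehicle wells and -100% = peptide control; nearly all actives have a fitted effect of over 45% in size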
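AMA1 (3D7) with his tag at 25 nM final met compounds first, then biotinylated RON2 peptide at 25 nM; detection used donor plus acceptor beads, 10 µg/mL apiece, read by AlphaScreen after 30 min at room temperature.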
SARS PLpro yeast: blocks SARS-CoV papain-like protease in a yeast assay; Potency, µM (titrated, usually from 32.9 µM), inactives show top-dose activity, positive = growth rescue, most hits filed as activators; AID 485353; S. cerevisiae expressing SARS-CoV PLpro, growth rescue; 330,000 compounds, 0.19% hits; calls by dose curve; note: potency is the fitted concentration of half-maximal effect; 0% is about no effect; nearly all actives have a fitted effect of over 55% in size
The depositor's hits bear a star; ? = inconclusive; / = not tested or not shown; [ ] = dose if it differs, or a comment. Hits are enriched below; roughly 19% of the tested compounds scored in any of these assays. Unless noted, calls come from the whole dose curve; as a rule, active = well fitted curve in the direction sought with a large enough effect; inconclusive = small, poorly fitted or top-dose-only effect, or another doubt; inactive = no such curve, though single readings can be large; an effect the other way counts as inactive or inconclusive.

SMILES	Shiga toxin inh	Pf growth 96h	CHX counter	Pf growth 48h	AMA1-RON2 inh	SARS PLpro yeast
COc1cccc(C(NC(C)=O)c2nc(-c3ccc(OC)nc3)cs2)c1 (stereo not drawn)	/	/	/	/	-1%	/
CCN1CCN(Cc2oc(CO)cc(=O)c2O)CC1	-20	11%	-9	/	-23%	13%
CC(C)CC(COCc1cccc(C(F)(F)F)c1)N1CCN(C(=O)c2cccc(C(F)(F)F)c2)CCC1=O (stereo not drawn)	-12	15µM*	-5	?	1%	-3%
Cc1ccc(O)c(N=CC2=C(O)c3ccccc3C2=O)c1	109*	64%	33*	?	-7%	-18%
O=C1/C(=C/c2ccc3c(c2)OCO3)Oc2cc(OCC(=O)N3CCC[C@H]3C(=O)O)ccc21	23	-22%	8.2*	34%	-6%	8%
COc1ccccc1N(CC(=O)Nc1ccccc1C(=O)NCC(C)C)S(C)(=O)=O	-19	/	5	8.3µM*	1%	4%
CCCCOCCCn1c(-c2ccco2)nc2nc3ccccc3nc21	19	9%	-1	?	24%	-14%
Cc1cccc(Nc2ncc3c(n2)CC(c2ccco2)CC3=O)c1 (stereo not drawn)	20	32%	15*	3%	1%	-6%
COc1ccc(CN2CCN(c3ccccn3)CC2)c(OC)c1	-15	-24%	-6	/	13%	2%
O=c1c(CN2CCN(c3ccccn3)CC2)coc2ccccc12	87*	55%	66*	34%	-4%	12%
O=C(NC(=S)NCc1ccccc1)c1cccc([N+](=O)[O-])c1	-7	116%	1	0%	30%	12%
COc1ccc(-c2csc(N(C)C(=O)c3cccs3)n2)cc1	33*	-1%	22*	87%	2%	1%
COc1ccccc1-c1cc(C(F)(F)F)nc(S(=O)(=O)CCCC(=O)NCc2ccc(F)cc2)n1	-26	2.9µM*	20*	?	6%	-6%
CCCSc1n[nH]c(NC(C)=O)n1	-4	28%	1	/	0%	6%
O=C(CC12CC3CC(CC(C3)C1)C2)NC(=S)Nc1ccc(CN2CCOCC2)cc1	-9	23%	-2	?	-5%	0%
CN(C)S(=O)(=O)c1cccc(NC(=O)c2n[nH]c(=O)c3ccccc23)c1	2	?	7	-14%	-4%	-2%
CCCNS(=O)(=O)c1ccc(NC(=O)Cc2cccs2)cc1	21	44%	19*	28%	2%	-16%
COc1cccc(N2CCN(C(=O)c3ccc4nc(N5CCCCC5)sc4c3)CC2)c1	109*	?	77*	/	-22%	-7%
Cc1ccc2c(c1)c1ncnc(N3CCC4(CC3)OCCO4)c1n2C	64*	1%[5.75 µM]	33*	56%	/	5%
CCOC(=O)c1ccccc1NC(=O)CN(c1ccccc1OCC)S(C)(=O)=O	-6	11%	-3	9.3µM*	-7%	?
COc1ccc(/C=N\NC(=O)c2cccc([N+](=O)[O-])c2)cc1Cn1cc([N+](=O)[O-])cn1	18	32%	9	?	/	0%
CCOC(=O)C1=CN(Cc2ccco2)S(=O)(=O)N(C)C1CC (stereo not drawn)	/	/	/	/	0%	7%
CCOc1cc2c(cc1OCC)-n1cccc1C(c1ccc(OC)c(OC)c1)NC2 (stereo not drawn)	-9	0%	-4	?	0%	1%
Cc1ccccc1COc1cccn2c(N(C)C(=O)CCC3CCCC3)c(C)nc12	/	/	/	/	-16%	/
CN(Cc1ccccc1)CC1C2CCC(C2)C1O (stereo not drawn)	/	/	/	/	17%	/
SMILES	Shiga toxin inh	Pf growth 96h	CHX counter	Pf growth 48h	AMA1-RON2 inh	SARS PLpro yeast
Cc1cc(NC2CCCCC2)nc(N2CCOCC2)n1	-4	130%	3	2%	14%	-2%
Oc1c(CN2CCN(c3ccccn3)CC2)cc(Cl)c2cccnc12	7	/	14*	2.3µM*	?	-35%
CCCCN(CCCC)S(=O)(=O)c1ccc(NC(=O)Cc2cccs2)cc1	27	/	35*	?	4%	2%
O=C(CNc1cccc(S(=O)(=O)N2CCOCC2)c1)N1CCc2ccccc21	45*	-11%	10*	-18%	-4%	0%
CCOC(=O)C1CCCN(C(=O)CN2C(=O)/C(=C/c3ccc(OC)cc3)Oc3ccccc32)C1 (stereo not drawn)	29*	-17%	9	?	9%	-47%
Cc1cc(C)nc(SCC(=O)NCC2COc3ccccc3O2)n1 (stereo not drawn)	/	1%	/	-17%	22%	1%
O=[N+]([O-])c1ccc(-c2ccccc2)c([As](=O)(O)O)c1	1	2.1µM*	-4	12µM*	-8%	1%
CCN1CCN(C(=O)c2ccc(COc3ccc(Cl)cc3)o2)CC1	-7	-3%	-4	6%	-4%	-3%
O=C1S/C(=C\c2cccs2)C(=O)N1c1ccc(O)cc1	63*	117%	38*	37%	1%	2%
Cc1ccccc1CN(C)CC(=O)NC(C)CCc1ccccc1 (stereo not drawn)	-13	-25%	11	-16%	-5%	-1%
O=C(Nc1ccccc1)Nc1nnc(CSCc2ccccc2Cl)s1	7	?	1	2%	2%	10%
Cc1ccccc1NC(=O)Cc1nc(COC(=O)c2ccc(Cl)c(S(N)(=O)=O)c2)cs1	/	13µM*	/	?	8%	2%
O=C(Nc1cc2nn(-c3ccccc3)nc2cc1Cl)c1ccco1	47*	-19%	21*	64%	-1%	2%
COc1ccc(CN2CC(=O)N(c3ccc(C)c(C)c3)C2=S)cc1OC	23	6%	7	?	-10%	-6%
CCN(CC)CCn1c(NC(=O)c2ccc(C(F)(F)F)cc2)nc2ccccc21	-10	?	-3	-8%	84%	1%
Cc1cc(C)nc(NS(=O)(=O)c2ccc(N/C=C/C(=O)c3ccc(Cl)cc3)cc2)n1	20	22%	11*	11%	16%	12%
O=C(CS(=O)(=O)Cc1ccccc1)Nc1nc2c(s1)CCCC2	31	/	-3	7%	0%	0%
Cc1oc(-c2ccccc2F)nc1CS(=O)(=O)CC(=O)NCCCN1CC(C)CC(C)C1 (stereo not drawn)	12	?	-2	?	4%	4%
